A selection: hits, their analogues and other compounds. The true share with any hit is near 7.5%.
HCMV antiviral: blocks human cytomegalovirus replication | HFF cells, HCMV-luciferase reporter, 72 h; stronger effect = lower value | activity change, negative = inhibition, % at 57.5 µM | 410,000 compounds, 4.5% hits | AID 1259415; in the data active = activity change below about -60%; inconclusive = no clear call, values can overlap the other calls; inactive = above about -39%
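After 16 h attachment at 37C, HFF cells received test compound and HCMV-luciferase (1 PFU/cell); reporter luminescence read 72 h later, data normalized against buffer-only and known inhibitor Salinomycin.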
Vaccinia Venus: inhibitors of vaccinia virus (Venus reporter); Vaccinia virus Venus reporter expression, fluorescence; Potency, µM (doses to about 36.5 µM), inactives show at the top dose activity change, negative = inhibition, usual class: inhibitors; 330,000 compounds, 0.46% hits; AID 720580; calls by dose curve; tested in A549 cells; note: potency is the fitted concentration of half-maximal effect; nearly all actives have a fitted effect of over 30% in size
Giardia FBPA inh: inhibitors of Giardia lamblia fructose-1,6-bisphosphate aldolase; A8B2U2; purified Giardia FBPA; Potency, µM (top dose mostly 59.6 µM), for the others: at the highest dose activity, negative = inhibition, usual class: inhibitors; 290,000 compounds, 0.71% hits; note: potency is the fitted concentration of half-maximal effect; nearly all actives have a fitted effect of over 55% in size
Target sequence (A8B2U2 whole entry, looked up): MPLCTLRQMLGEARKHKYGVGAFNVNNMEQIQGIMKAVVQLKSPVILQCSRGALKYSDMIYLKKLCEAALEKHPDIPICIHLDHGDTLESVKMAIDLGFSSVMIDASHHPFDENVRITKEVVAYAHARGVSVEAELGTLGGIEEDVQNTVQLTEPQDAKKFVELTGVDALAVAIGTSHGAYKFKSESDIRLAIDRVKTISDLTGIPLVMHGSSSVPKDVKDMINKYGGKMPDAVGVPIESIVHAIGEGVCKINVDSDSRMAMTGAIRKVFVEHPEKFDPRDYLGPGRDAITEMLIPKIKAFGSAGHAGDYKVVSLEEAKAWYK
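40 nM FBPA preincubated 10 min at RT with compound (up to 57.5 uM final), then substrate plus GAPDH/TPI/NAD/arsenate coupling and diaphorase/resazurin added. Fluorescence read after 20 min at RT, 525/598 nm.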
Vaccinia mCherry: vaccinia inhibition (mCherry reporter); Vaccinia virus mCherry reporter infection, fluorescence; Potency, µM (titrated, usually from 36.5 µM), for inactives: top-dose activity change, negative = inhibition, hits mostly inhibitors; 310,000 compounds, 0.63% hits; calls by dose curve; tested in A549 cells; note: potency is the fitted concentration of half-maximal effect; nearly all actives have a fitted effect of over 35% in size
HCV inhibitor: HCV inhibition; Huh7.5.1 HCVcc-Cre infection, luciferase reporter, 44 h; 340,000 compounds, 3.4% hits; AID 651820; Potency, µM (titrated, usually from 41.8 µM), for inactives: at the top dose activity change, negative = inhibition, usual class: inhibitors; note: potency is the fitted concentration of half-maximal effect
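Cells (1,000/well) were plated 4 h before compound, then infected with HCVcc-Cre virus (~0.5 moi). After 44 h further culture, infection was read as luciferase luminescence following a 15 min substrate incubation at room temperature.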
FMDV inh: blocks foot and mouth disease virus | FMDV antiviral cell-based qHTS | Potency, µM (titrated, usually from 57.9 µM), inactives show at the highest dose activity change, negative = inhibition, actives largely listed as inhibitors | 410,000 compounds, 1.2% hits; calls by dose curve; tested in HEK293T cells; note: read-out not given here; potency is the fitted concentration of half-maximal effect; nearly all actives have a fitted effect of over 45% in size
The depositor's hits bear a star. Unless noted, calls come from the whole dose curve; as a rule, active = well fitted curve in the direction sought with a large enough effect; inconclusive = small, poorly fitted or top-dose-only effect, or another doubt; inactive = no such curve, though single readings can be large; an effect the other way counts as inactive or inconclusive. % is set by controls: 0 for no effect and ±100 for the full control effect.

Results for Cc1ccc(S(=O)(=O)c2nc(-c3ccccc3)oc2NCc2cccnc2)cc1 ?
HCMV antiviral: 2; Vaccinia Venus: inconclusive; Giardia FBPA inh: 2%; HCV inhibitor: 11µM*; FMDV inh: 23%

How did Cc1nc2ccccc2n1S(=O)(=O)c1cc(C(=O)O)ccc1Cl do in these assays?
HCMV antiviral: 4; Giardia FBPA inh: -15%; HCV inhibitor: 16%; FMDV inh: -19%

Results for Cn1cnc([N+](=O)[O-])c1Sc1nc(N)nc2c1ncn2C1CC(O)C(CO)O1 (stereo not given) ?
HCMV antiviral: -82*; Vaccinia Venus: inconclusive; Vaccinia mCherry: 6.3µM*; HCV inhibitor: inconclusive; FMDV inh: inconclusive

Results for COc1ccc(CN2CCN(C(=O)Cn3nc(C)n4cccc4c3=O)CC2)c(OC)c1OC ?
HCMV antiviral: 13; Vaccinia Venus: -10%; Vaccinia mCherry: inactive; HCV inhibitor: -6%; FMDV inh: 14%

What do the screens show for `CCCn1c(SCC(=O)N2c3ccccc3Sc3ccccc32)nc2c1c(=O)n(C)c(=O)n2C`?
HCMV antiviral: -26; Giardia FBPA inh: 7%; HCV inhibitor: inconclusive; FMDV inh: 6%

Results for Cc1ccc(NC(=O)Cn2c(=O)cnc3ccccc32)cc1S(=O)(=O)N1CCCCC1 ?
HCMV antiviral: inconclusive; HCV inhibitor: 11µM*; FMDV inh: inconclusive

What do the screens show for `CCC(Oc1ccccc1OC)C(=O)N1CC(=O)Nc2ccccc21` (stereo not given)?
HCMV antiviral: -74*; Vaccinia Venus: -14%; Giardia FBPA inh: -5%; Vaccinia mCherry: -11%; HCV inhibitor: 15%; FMDV inh: 1%

How did CCOC(=O)c1c(C)[nH]c(C(=O)N2CCN(C(=O)OCC)CC2)c1C do in these assays?
HCMV antiviral: -12; Vaccinia Venus: 2%; Giardia FBPA inh: 11%; Vaccinia mCherry: -12%; HCV inhibitor: -1%; FMDV inh: -9%

How did Cc1ccc(S(=O)(=O)N(C)CCCN(C)c2nc(-c3cccs3)nc3ccccc23)cc1 do in these assays?
Vaccinia Venus: -22%; Vaccinia mCherry: -8%

Results for Cc1ccc(N2C(=O)CCSC23C(=O)N(Cc2ccccc2)c2ccccc23)cc1F (stereo not given) ?
HCMV antiviral: 0; Vaccinia Venus: inconclusive; Vaccinia mCherry: -16%; FMDV inh: 4%

Results for O=S(=O)(Cc1ccccc1)Oc1ccccc1 ?
HCMV antiviral: -63*; Vaccinia Venus: -10%; Giardia FBPA inh: -18%; Vaccinia mCherry: inactive; HCV inhibitor: 11%; FMDV inh: -2%

Results for Clc1cccc(Cc2c(-c3ccco3)nc3ccc(Br)cn23)c1 ?
HCMV antiviral: 25; Vaccinia Venus: 12%; Vaccinia mCherry: 6%; FMDV inh: 25µM*

Results for CCCCCCC(C)n1[nH]c(=O)c2c(C)cc(=O)[nH]c21 (stereo not given) ?
HCMV antiviral: -70*; Vaccinia Venus: -7%; Giardia FBPA inh: 0%; Vaccinia mCherry: -3%; HCV inhibitor: -13%; FMDV inh: inconclusive

What do the screens show for `CCOc1cc(/C=N/Nc2nc(-c3cccc(S(=O)(=O)N4CCCC4)c3)cs2)ccc1O`?
HCMV antiviral: inconclusive; Vaccinia Venus: inconclusive; Giardia FBPA inh: -9%; Vaccinia mCherry: inconclusive; HCV inhibitor: 10µM*; FMDV inh: inconclusive

How did COc1ccc(C(=O)CC2(O)C(=O)N(CCc3ccccc3)c3ccc(Br)cc32)cc1OC (stereo not given) do in these assays?
HCMV antiviral: 1; Vaccinia Venus: -10%; Vaccinia mCherry: -2%; FMDV inh: -26%

Results for O=C(CSc1nc(C(F)(F)F)cc(=O)[nH]1)N1CCCC1 ?
HCMV antiviral: -16; Vaccinia Venus: -6%; Vaccinia mCherry: -2%; HCV inhibitor: -20%; FMDV inh: -1%

How did Cc1noc(C)c1COc1ccccc1C(=O)NCCc1ccc(F)cc1 do in these assays?
HCMV antiviral: 6; Vaccinia Venus: -7%; Vaccinia mCherry: -11%; HCV inhibitor: inconclusive; FMDV inh: -23%

Results for CNc1nc2cnc(Nc3ccc(F)c(Cl)c3)cc2n1-c1cc(OC)c(OC)c(OC)c1 ?
HCMV antiviral: 76

How did COc1cc(CNC[C@H]2O[C@@H](n3cnc(C(N)=O)n3)[C@H](O)[C@@H]2O)ccc1OCc1cccc(Cl)c1 do in these assays?
HCMV antiviral: -13; Vaccinia Venus: -14%; Vaccinia mCherry: inactive; HCV inhibitor: -2%; FMDV inh: -9%

How did COc1cc(CN2CC(=O)N(c3ccccc3Cl)C2=S)cc(OC)c1OC do in these assays?
HCMV antiviral: -26; Vaccinia Venus: -13%; Giardia FBPA inh: 9%; Vaccinia mCherry: inactive; HCV inhibitor: inconclusive; FMDV inh: 32µM*

Results for COc1cccc(-c2cc(NC=O)c3ncc(-c4cccc(C(=O)N(C)C)c4)n3c2)c1 ?
HCMV antiviral: 70; Vaccinia Venus: -23%; Vaccinia mCherry: -15%; FMDV inh: -18%

Results for CCN(CC)CCNC(=O)c1ccc(NC(=O)c2ccc(Cl)c(S(=O)(=O)N3CCCCCC3)c2)cc1 ?
HCMV antiviral: -60*; Vaccinia Venus: -25%; Giardia FBPA inh: 0%; Vaccinia mCherry: inconclusive; HCV inhibitor: 14µM*; FMDV inh: -29%

How did Cc1c(C(=O)N2CCC3(CC2)OCCO3)sc2ncnc(N(C)c3ccccc3)c12 do in these assays?
HCMV antiviral: inconclusive; Vaccinia Venus: inconclusive; Giardia FBPA inh: 4%; HCV inhibitor: inconclusive; FMDV inh: 0%

What do the screens show for `CC(C)CCn1c(=O)c2sccc2n2c(CCCC(=O)N3CCC(N4CCCCC4)CC3)nnc12`?
HCMV antiviral: inconclusive; HCV inhibitor: 13µM*; FMDV inh: -19%

How did COc1ccc(C(=O)NCCS(=O)(=O)NC(C)c2ccccc2)cc1 (stereo not given) do in these assays?
HCMV antiviral: -36; Vaccinia Venus: -12%; Vaccinia mCherry: -11%; HCV inhibitor: -4%; FMDV inh: 6%

Results for C[C@@H](c1ccccc1)N1C[C@@H](COCc2ccccc2)Oc2cc(N3CCC[C@H]3CO)ccc2S1(=O)=O ?
HCMV antiviral: -23; Vaccinia Venus: 1%; Vaccinia mCherry: 8%; FMDV inh: 26%

Results for CCN(CC)CC(O)COc1ccc2c(c1)OCO2 (stereo not given) ?
HCMV antiviral: -98*; Vaccinia Venus: -14%; Giardia FBPA inh: -10%; HCV inhibitor: 3%; FMDV inh: -19%

How did CCCn1nc(C(=O)Nc2nc(-c3ccccn3)cs2)c2ccccc2c1=O do in these assays?
HCMV antiviral: 28; HCV inhibitor: 5µM*; FMDV inh: inconclusive

Bioassay records (PubChem BioAssay)
